This passage reports outcome and Potency results from PubChem BioAssay (Tox21).

The structures appear in SMILES notation. Inconclusive results are not listed. Active and inactive are the calls of the source. Unless noted, calls come from the whole dose curve; as a rule, active = well fitted curve in the direction sought with a large enough effect in the repeat runs; inconclusive = weak or mixed curves; inactive = no such curve, though single readings can be large; an effect the other way counts as inactive or inconclusive.

Experiment [1] can be described thus: qHTS assay to identify small molecule antagonists of the glucocorticoid receptor (GR) signaling pathway - cell viability counter screen (AID 720693). Note: nearly all actives have a fitted effect of over 55% in size. A general note: qHTS replaces the single test concentration by a dilution series.
Experiment [2] in a line: qHTS assay for identifying genotoxic compounds that show differential cytotoxicity against isogenic chicken DT40 cell lines with known DNA damage response pathways - wild type cell line (AID 743012). Note: nearly all actives have a fitted effect of over 60% in size. Note: potency is the fitted concentration of half-maximal effect. The method, boiled down: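 Parental DNA repair-proficient DT40 cells, 300 per well, were pre-incubated ~0.5 h at 37 C/5% CO2, pin-dosed with compounds in DMSO, then incubated 40 h. Viability was read as CellTiter-Glo luminescence after 30 min at room temperature.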

Experiment [3] in a line: qHTS assay for identifying genotoxic compounds that show differential cytotoxicity against isogenic chicken DT40 cell lines with known DNA damage response pathways - Rev3 mutant cell line (AID 743014). Note: nearly all actives have a fitted effect of over 55% in size. Note: potency is the fitted concentration of half-maximal effect.
A short description of experiment [4]: qHTS assay for identifying genotoxic compounds that show differential cytotoxicity against isogenic chicken DT40 cell lines with known DNA damage response pathways - Rad54/Ku70 mutant cell line (AID 743015). Note: nearly all actives have a fitted effect of over 60% in size. Note: potency is the fitted concentration of half-maximal effect.
Experiment [5] in a line: qHTS assay to identify small molecule antagonists of the androgen receptor (AR) signaling pathway - cell viability counter screen (AID 743033; note: nearly all actives have a fitted effect of over 45% in size).
Experiment [6] in a line: qHTS assay to identify small molecule antagonists of the androgen receptor (AR) signaling pathway using the MDA cell line - cell viability counter screen (AID 743041; note: nearly all actives have a fitted effect of over 45% in size). The method, boiled down: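 Same-well cytotoxicity was assessed by CellTiter-Fluor in MDA-kb2 AR-luc cells after 16 h of compound treatment under R1881 agonism.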
Experiment [7] is described as follows: qHTS assay to identify small molecule antagonists of the estrogen receptor alpha (ER-alpha) signaling pathway - cell viability counter screen (AID 743074; calls by dose curve;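 note: HEK293 cells carrying ER-alpha-UAS-bla reporter stimulated with 17beta-estradiol; nearly all actives have a fitted effect of over 45% in size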).
Experiment [8] deals with Estrogen receptor (Homo sapiens) (UniProt P03372). Briefly: qHTS assay to identify small molecule agonists of the estrogen receptor alpha (ER-alpha) signaling pathway (AID 743075; calls by dose curve).
Experiment [9] shares this target. Nature of the experiment: qHTS assay to identify small molecule agonists of the estrogen receptor alpha (ER-alpha) signaling pathway using the BG1 cell line (AID 743079). Note: nearly all actives have a fitted effect of over 20% in size.
Experiment [10] can be described thus: qHTS assay to identify small molecule antagonists of the estrogen receptor alpha (ER-alpha) signaling pathway using the BG1 cell line (AID 743080; calls by dose curve;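 note: BG1 cells stimulated with 17beta-estradiol alongside compound; series mostly up to about 70 µM; nearly all actives have a fitted effect of over 25% in size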). The method, boiled down:
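Endogenous full-length ER-alpha in BG1-Luc-4E2 cells drives a stably integrated 4×ERE luciferase gene; compounds were tested against 17beta-estradiol over 21.5 h, with luminescence and multiplexed viability fluorescence recorded.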

Experiment [11] in a line: qHTS assay to identify small molecule antagonists of the estrogen receptor alpha (ER-alpha) signaling pathway using the BG1 cell line - cell viability counter screen (AID 743081).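 Note: compound given together with 17beta-estradiol as the ER stimulus; series mostly up to about 70 µM; nearly all actives have a fitted effect of over 45% in size.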
For another experiment, the target named is Aromatase (Homo sapiens) (UniProt P11511). Nature of the experiment: qHTS assay to identify aromatase inhibitors (AID 743083). Note: series mostly up to about 70 µM; nearly all actives have a fitted effect of over 55% in size.
Experiment [12] can be described thus: qHTS assay to identify small molecule antagonists of the thyroid receptor (TR) signaling pathway - cell viability counter screen (AID 743064). Note: nearly all actives have a fitted effect of over 50% in size. The method in brief:
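Compounds were tested on GH3.TRE-Luc cells in the presence of T3 at 1 nM final. Following 23.5 h at 37 °C, cell viability was quantified by CellTiter-Fluor.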

Experiment [13] can be described thus: qHTS assay to identify small molecule antagonists of the thyroid receptor (TR) signaling pathway (AID 743065). Note: series mostly up to about 70 µM; nearly all actives have a fitted effect of over 55% in size. The method in brief:
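GH3.TRE-Luc rat pituitary cells (two TREs driving luciferase) were dosed with compound, then stimulated with 1 nM T3 (final) for 23.5 h at 37 C. ONE-Glo luminescence was the read-out, with CellTiter-Fluor fluorescence as the cytotoxicity counter-screen.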

Experiment [14] relates to thyroid hormone receptor (rat, GH3 cells). Nature of the experiment: qHTS assay to identify small molecule agonists of the thyroid receptor (TR) signaling pathway (AID 743066; calls by dose curve).
Experiment [15] addresses Estrogen receptor (Homo sapiens) (UniProt P03372). Nature of the experiment: qHTS assay to identify small molecule antagonists of the estrogen receptor alpha (ER-alpha) signaling pathway (AID 743069; active = well fitted curve in the direction sought with a large enough effect in the signal ratio in the repeat runs, not every such curve was filed as active; the % refers to the signal ratio). The method in brief:
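Reporter cells (ER-alpha-bla, HEK293 background) are conditioned overnight in stripped-serum medium (2% charcoal-stripped FBS). Compound and 17beta-estradiol exposure runs 18 hr at 37C, 5% CO2.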

The target of experiment [16] is Androgen receptor (Homo sapiens) (UniProt P10275). Briefly: qHTS assay to identify small molecule antagonists of the androgen receptor (AR) signaling pathway (AID 743035; active = well fitted inhibition curve with a large enough effect in the signal ratio in the repeat runs, not every such curve was filed as active; the % refers to the signal ratio). The method, boiled down: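 HEK293 cells stably carrying a UAS-driven beta-lactamase reporter (AR-UAS-bla GripTite) were plated for 4 h at 37C, then given compound and the agonist R1881 and incubated 16 h. Reporter activity was read by LiveBLAzer B/G FRET fluorescence after 2 h at room temperature.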

Experiment [17] shares this target. Briefly: qHTS assay to identify small molecule agonists of the androgen receptor (AR) signaling pathway (AID 743036; active = well fitted activation curve with a large enough effect in the signal ratio in the repeat runs, with a control signal flat, not every such curve was filed as active; the % refers to the signal ratio). The method, boiled down: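 Beta-lactamase under UAS control, stably integrated in HEK293 GripTite cells, reports receptor activation. After 16 h compound treatment, cells received FRET substrate for 2 h at room temperature before fluorescence reading.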

Experiment [18] shares this target. Briefly: qHTS assay to identify small molecule agonists of the androgen receptor (AR) signaling pathway using the MDA cell line (AID 743040; note: nearly all actives have a fitted effect of over 20% in size). The method, boiled down:
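Human breast carcinoma MDA-kb2 reporter cells (MMTV-luc, AR/GR elements) were treated for 16 h at 37C in 0% CO2 following a 5 h settling period. Signal was quantified by ONE-Glo luminescence.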

For experiment [19] the target is unchanged. Nature of the experiment: qHTS assay to identify small molecule antagonists of the androgen receptor (AR) signaling pathway using the MDA cell line (AID 743042; note: nearly all actives have a fitted effect of over 55% in size). The method in brief:
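MDA-kb2 breast carcinoma cells carrying MMTV-luciferase (AR/GR responsive) were co-treated with compounds and the agonist R1881 for 16 h at 37C. Inhibition read as ONE-Glo luminescence; CellTiter-Fluor fluorescence measured in parallel for cytotoxicity.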

Sequence of Aromatase (Homo sapiens) (P11511 whole entry, looked up): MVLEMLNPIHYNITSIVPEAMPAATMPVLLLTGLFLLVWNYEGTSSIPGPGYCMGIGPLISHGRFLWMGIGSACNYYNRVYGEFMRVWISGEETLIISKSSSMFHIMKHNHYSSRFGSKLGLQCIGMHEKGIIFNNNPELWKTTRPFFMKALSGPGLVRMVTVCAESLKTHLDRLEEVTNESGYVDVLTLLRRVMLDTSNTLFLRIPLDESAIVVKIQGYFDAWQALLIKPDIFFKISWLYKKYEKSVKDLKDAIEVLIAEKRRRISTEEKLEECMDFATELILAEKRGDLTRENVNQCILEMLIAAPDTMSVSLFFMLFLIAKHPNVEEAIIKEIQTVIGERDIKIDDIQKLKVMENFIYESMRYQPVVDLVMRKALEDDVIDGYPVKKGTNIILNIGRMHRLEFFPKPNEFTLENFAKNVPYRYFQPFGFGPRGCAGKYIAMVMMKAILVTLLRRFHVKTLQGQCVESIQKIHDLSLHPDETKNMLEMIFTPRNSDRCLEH
Sequence of Androgen receptor (Homo sapiens) (P10275 whole entry, looked up): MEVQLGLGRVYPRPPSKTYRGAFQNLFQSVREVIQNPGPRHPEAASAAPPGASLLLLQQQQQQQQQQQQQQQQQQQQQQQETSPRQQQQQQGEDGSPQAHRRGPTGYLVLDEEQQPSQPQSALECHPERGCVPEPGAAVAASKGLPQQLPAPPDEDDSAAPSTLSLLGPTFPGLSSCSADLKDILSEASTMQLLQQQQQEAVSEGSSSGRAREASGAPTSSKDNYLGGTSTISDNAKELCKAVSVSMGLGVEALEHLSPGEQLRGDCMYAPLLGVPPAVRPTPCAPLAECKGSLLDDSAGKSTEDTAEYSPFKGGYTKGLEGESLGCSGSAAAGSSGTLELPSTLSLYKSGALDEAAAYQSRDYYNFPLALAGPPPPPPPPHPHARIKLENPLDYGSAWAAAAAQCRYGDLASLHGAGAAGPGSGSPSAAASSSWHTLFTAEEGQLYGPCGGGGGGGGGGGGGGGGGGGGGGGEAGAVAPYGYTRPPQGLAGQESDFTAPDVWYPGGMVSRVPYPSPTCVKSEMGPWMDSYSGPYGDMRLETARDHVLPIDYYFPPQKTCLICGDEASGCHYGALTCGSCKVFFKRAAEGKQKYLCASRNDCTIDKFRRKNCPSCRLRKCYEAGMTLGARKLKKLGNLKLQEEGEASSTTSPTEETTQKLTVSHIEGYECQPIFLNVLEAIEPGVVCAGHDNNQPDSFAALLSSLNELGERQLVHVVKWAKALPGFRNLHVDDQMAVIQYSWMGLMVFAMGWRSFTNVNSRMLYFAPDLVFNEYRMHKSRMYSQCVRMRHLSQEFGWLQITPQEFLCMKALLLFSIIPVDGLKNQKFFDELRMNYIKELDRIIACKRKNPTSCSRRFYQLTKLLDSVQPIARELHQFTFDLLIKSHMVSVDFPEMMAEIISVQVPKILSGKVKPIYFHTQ
Sequence of Estrogen receptor (Homo sapiens) (P03372 whole entry, looked up): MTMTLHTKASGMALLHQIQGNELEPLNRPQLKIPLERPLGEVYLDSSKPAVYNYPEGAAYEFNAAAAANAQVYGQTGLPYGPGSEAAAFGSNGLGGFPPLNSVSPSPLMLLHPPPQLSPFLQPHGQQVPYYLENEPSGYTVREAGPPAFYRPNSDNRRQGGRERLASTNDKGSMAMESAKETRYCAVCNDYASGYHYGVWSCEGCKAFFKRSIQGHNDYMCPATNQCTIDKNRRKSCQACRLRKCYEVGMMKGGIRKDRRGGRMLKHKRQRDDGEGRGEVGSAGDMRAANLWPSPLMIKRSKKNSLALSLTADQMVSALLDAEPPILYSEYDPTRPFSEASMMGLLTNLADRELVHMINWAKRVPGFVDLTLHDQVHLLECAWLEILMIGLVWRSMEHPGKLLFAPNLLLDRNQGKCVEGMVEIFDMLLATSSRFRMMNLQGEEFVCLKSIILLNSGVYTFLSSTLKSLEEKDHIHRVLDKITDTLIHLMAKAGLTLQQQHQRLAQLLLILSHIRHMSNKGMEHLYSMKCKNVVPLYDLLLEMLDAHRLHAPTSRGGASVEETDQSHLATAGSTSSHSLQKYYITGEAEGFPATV

For the compound `CO/N=C(/C(=O)N[C@@H]1C(=O)N2C(C(=O)[O-])=C(C[n+]3ccn4ncccc43)CS[C@H]12)c1nsc(N)n1`, the call (in [1]; in [5]; in experiment [7]; in experiment [10]; with Aromatase (Homo sapiens)) was inactive. Also, the Potency result in [2], in experiment [3], in [4], in [6], in experiment [8] and in experiment [9] was “inactive” each time. Moreover, in experiment [11], the Potency result is “inactive”.
Take `CC/C=C\CCOC(=O)c1ccccc1O`: the outcome in [1], in [5], in experiment [14], in [15], in experiment [7] and in experiment [10] was inactive. Further, the compound was called inactive with Aromatase (Homo sapiens). Moreover, the Potency result in experiment [2], in [4], in [6], in [12], in experiment [13] and in experiment [8] was “inactive” throughout. The Potency result in [9] and in experiment [11] was “inactive” each time.
As to `CC(=O)CC(=O)Nc1ccc(C)cc1C`, the compound was classed as inactive in experiment [1], in [5], in [16], in experiment [17], in experiment [19] and in [14]. In addition, the outcome (in [7]; with Aromatase (Homo sapiens)) was inactive. Also, the Potency entry in experiment [2], in [4], in experiment [18], in experiment [6], in experiment [12] and in [13] was “inactive” throughout. The Potency entry in experiment [11] is “inactive”.
As for `Nc1nc(-c2ccccc2)c(Br)c(=O)[nH]1`, the compound was called inactive (in experiment [1]; in experiment [5]; in experiment [15]; in experiment [7]; in [10]; with Aromatase (Homo sapiens)). Besides, the Potency entry in experiment [2], in experiment [4], in [18], in [6], in experiment [12] and in experiment [8] was “inactive” each time. Also, the Potency entry in experiment [9] and in experiment [11] was “inactive” throughout.
With `Cc1ccc(N)cc1S(=O)(=O)O`, the compound was classed as inactive in [1], in [5], in experiment [14], in [15], in experiment [7] and in [10]. Moreover, the call with Aromatase (Homo sapiens) was inactive. The Potency entry in [2], in experiment [3], in experiment [6], in [12], in experiment [13] and in [8] was “inactive” throughout. The Potency entry in experiment [9] and in experiment [11] was “inactive” throughout.
On to `COc1nc(N)nc2nc[nH]c12`, for which the compound was called inactive in experiment [1], in experiment [5], in experiment [14], in experiment [15], in experiment [7] and in [10]. In the experiment with Aromatase (Homo sapiens), the compound was classed as inactive. Besides, the Potency entry in [2], in experiment [4], in [6], in experiment [12], in experiment [13] and in experiment [8] was “inactive” throughout. Also, the Potency result in experiment [9] and in [11] was “inactive” each time.
As to `CCCCCCCCCCCCCCCCCCOCCO`, the compound was called inactive in experiment [1], in experiment [5], in experiment [14], in [15], in [7] and in [10]. Moreover, the outcome with Aromatase (Homo sapiens) was inactive. In addition, the Potency entry in [2], in experiment [4], in experiment [6], in experiment [12], in experiment [13] and in [8] was “inactive” throughout. For the same compound, the Potency entry in experiment [9] and in experiment [11] was “inactive” each time.
As for `Cn1nnc2c(C(N)=O)ncn2c1=O`, the outcome in experiment [1], in [5], in experiment [14], in experiment [15], in [7] and in experiment [10] was inactive. In addition, in the experiment with Aromatase (Homo sapiens), the outcome was inactive. The Potency result in experiment [2], in experiment [4], in experiment [6], in experiment [12], in [13] and in experiment [8] was “inactive” throughout. Also, the Potency entry in experiment [9] and in experiment [11] was “inactive” in each case.
As for `CC1=C(C(=O)O)N2C(=O)[C@@H](NC(=O)[C@H](N)c3ccccc3)[C@H]2SC1`, the result in [1], in experiment [5], in [14], in experiment [15], in experiment [7] and in [10] was inactive. The Potency result in [2], in experiment [4], in [6], in [12], in experiment [13] and in [8] was “inactive” in each case. The Potency entry in [9] and in experiment [11] was “inactive” throughout.
`CN(C)CCOC(=O)C(c1ccccc1)C1(O)CCCC1` (centres undefined): the outcome in experiment [1], in experiment [5], in experiment [14], in [15], in experiment [7] and in experiment [10] was inactive. The compound was called inactive with Aromatase (Homo sapiens). Further, the Potency result in experiment [2], in experiment [4], in [6], in experiment [12], in [13] and in experiment [8] was “inactive” in each case. Further, the Potency result in experiment [9] and in [11] was “inactive” throughout.
Regarding `C=Cc1ccc(C(C)(C)C)cc1`, the result (in experiment [1]; in experiment [5]; in experiment [14]; in experiment [7]; with Aromatase (Homo sapiens)) was inactive. Moreover, the Potency result in [2], in [3], in experiment [4], in [12], in experiment [13] and in [11] was “inactive” in each case.
With `CCOC(CN1CCN(CC(C)C(=O)c2ccccc2)CC1)c1ccccc1` (centres undefined), the compound was called inactive in experiment [1], in experiment [5], in [14] and in experiment [7]. The Potency is 10.6 µM (active) in experiment [2], 13.3 µM (active) in experiment [3] and 18.8 µM (active) in [4]. Further, in experiment [11], the Potency entry was “inactive”.
